{
  "source": "PubChem BioAssay AID2711",
  "about": "(National Center for Advancing Translational Sciences (NCATS), 2010)",
  "note": "The list shows a part of the results. Records with an inconclusive call do not appear. Unmarked numbers belong to inactive results. The source made the active and inactive calls. The call rests on the fitted dose curve; in most records, active means well fitted inhibition curve with a large enough effect; inconclusive means small, poorly fitted or top-dose-only effect; inactive means no such curve, though single readings can be large or run the other way.",
  "data": [
    {"experiment": "Counterscreen for RECQ1 Inhibitors: ADP Fluorescence Polarization Displacement Assay; further: nearly all actives have a fitted effect of over 45% in size; further: potency means the concentration at half of the fitted maximal effect; on activity change, negative = inhibition: on the % scale 0 is the no-effect control and ±100 the full control effect", "details": "series mostly up to 228 µM; activity change, negative = inhibition: at the top concentration", "from_the_text": "In order to gain further insight into the mode of action of the RECQ1 screening hits, we have profiled them in a set of miniaturized fluorescence polarization assays designed to report on compounds which competitively displace either co-substrate (ATP or DNA). The appropriate fluorescently-labeled probe was used: BODIPY Texas Red-labeled ADP was expected to be competed off by ATP-competitive inhibitors, while single-TAMRA labeled forked-duplex or short single-stranded DNA molecules served as probes for DNA-competitive compounds.\nThree uL of reaction buffer (25 mM Tris-HCl (pH 8.0), 5 mM NaCl, 2 mM MgCl2, 1mM DTT, 0.01% Tween- 20, and 2.5 ug/ml poly(dI-dC), containing 300 nM RECQ1 and 500 nM BODIPY Texas Red-ADP (Invitrogen) were dispensed into a 1536-well Greiner black assay plate via solenoid-valve based nanoliter dispensers; 500 nM BODIPY Texas Red-ADP without RECQ1 protein served as a fully-displaced control. Compounds (23 nl each in columns 5-48) were transferred via a Kalypsys pintool equipped with a 1536-pin array. The plates were incubated for 15 min at room temperature and were then transferred into a ViewLux high-throughput CCD imager, where the endpoint fluorescence polarization was measured using 525 nm excitation and 598 nm emission protocol.", "values": [
      {"compound": "COc1cc(C2C(C(=O)c3ccc(C)o3)=C(O)C(=O)N2CCc2ccccc2)ccc1O", "note": "(configuration not stated)", "activity change, negative = inhibition": "6.79%"},
      {"compound": "O=C(O)CCn1c(SCc2cc(=O)n3ccccc3n2)nc2ccsc2c1=O", "activity change, negative = inhibition": "0.643%"},
      {"compound": "CC1Cc2ccccc2N1C(=O)CSc1nnc(-c2ccc(S(=O)(=O)N3CCCC3)cc2)n1C", "note": "(configuration not stated)", "activity change, negative = inhibition": "3.82%"},
      {"compound": "O=C(CCn1nnc2ccccc2c1=O)N[C@@H](Cc1c[nH]c2ccccc12)C(=O)O", "activity change, negative = inhibition": "6.93%"},
      {"compound": "c1ccc(CSc2nnc(-c3ccco3)c(-c3ccco3)n2)cc1", "Potency": "50.1 µM (active)"},
      {"compound": "O=C(N/N=C/c1sc(N2CCCCC2)nc1-c1cccs1)c1cccnc1", "activity change, negative = inhibition": "59.1% [at 91.9 µM]"},
      {"compound": "O=C(OCC1O[C@@H](OC(=O)c2cc(O)c(O)c(O)c2)[C@@H](OC(=O)c2cc(O)c(O)c(O)c2)[C@@H](OC(=O)c2cc(O)c(O)c(O)c2)[C@@H]1OC(=O)c1cc(O)c(O)c(O)c1)c1cc(O)c(O)c(O)c1", "note": "(some centres not stated)", "activity change, negative = inhibition": "-12.5% [at 91.9 µM]"},
      {"compound": "CC(=O)Nc1ccc(Nc2c3ccccc3nc3ccccc23)cc1", "activity change, negative = inhibition": "34.5% [at 91.9 µM]"},
      {"compound": "CC(C)C1N=C2c3ccccc3N=C(SCC(=O)c3ccc(O)c(O)c3)N2C1=O", "note": "(configuration not stated)", "activity change, negative = inhibition": "-10.2% [at 91.9 µM]"},
      {"compound": "O=C(NC(Cc1ccccc1)C(=O)N1CCCC1C(=O)O)c1ccccc1", "note": "(configuration not stated)", "activity change, negative = inhibition": "-0.948%"},
      {"compound": "O=C(NC(Cc1c[nH]c2ccccc12)C(=O)O)/C(=C/c1ccco1)NC(=O)c1ccccc1", "note": "(configuration not stated)", "activity change, negative = inhibition": "8.72%"},
      {"compound": "O=C(NCc1ccccc1)C1=C[C@@H](C2CCCCC2)C[C@@H](OCc2ccc(CO)cc2)O1", "activity change, negative = inhibition": "-3.38% [at 91.9 µM]"}
    ]}
  ]
}
